Source: PubChem
PP5 inh = PP5 phosphatase inhibitors, primary screen, biochemical, fluorescence | purified PP5c, OMFP substrate fluorescence | inhibition, % at 6.7 µM | 320,000 compounds, 0.18% hits | AID 1987, 2009;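 active = inhibition above the campaign's mean inhibition across all tested compounds plus 3 SD, cut at about 9.5% in these data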;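 also: 0% = DMSO only and 100% = 100 µM cantharidin control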
Fam108B counter = mouse Fam108B serine hydrolase inhibitors, primary screen, counter-screen for RBBP9 inhibitor project, biochemical, fluorescence polarization; recombinant Fam108B, FP-Rh probe fluorescence polarization; inhibition, % at 9.51 µM; 300,000 compounds, 0.33% hits;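 active = inhibition above the screen mean inhibition plus 3 SD, computed separately per campaign, cut at about 18% in these data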;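 also: inhibitors lower polarization as less probe binds the enzyme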
LYPLA1 counter = LYPLA1 inhibitors, primary screen, counter-screen for PME1 inhibitor project, biochemical, fluorescence polarization, FP-Rh probe ABPP; recombinant LYPLA1; inhibition, % at 5.9 µM; 320,000 compounds, 0.16% hits; AID 2174, 2009;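 active = inhibition above the mean of all tested compounds plus 3 SD, set per campaign, cut at about 14% in these data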;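 also: inhibitors block serine hydrolase probe labeling of LYPLA1 so polarization falls; 0% = enzyme with DMSO and 100% = wells lacking LYPLA1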
Target sequence (O75608 whole entry, looked up): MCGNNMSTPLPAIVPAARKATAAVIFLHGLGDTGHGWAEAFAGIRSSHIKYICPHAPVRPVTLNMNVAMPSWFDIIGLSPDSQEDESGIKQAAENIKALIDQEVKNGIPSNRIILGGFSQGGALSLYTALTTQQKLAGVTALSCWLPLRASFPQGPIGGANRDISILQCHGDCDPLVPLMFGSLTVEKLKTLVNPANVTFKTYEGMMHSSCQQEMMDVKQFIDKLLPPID
PP1 counter = PP1-alpha phosphatase inhibitors, primary screen, counter-screen for PP5 inhibitor project, biochemical, fluorescence, OMFP substrate, single point; purified PP1alpha; 320,000 compounds, 0.9% hits; inhibition, % at 6.7 µM; Serine/threonine-protein phosphatase PP1-alpha catalytic subunit (Homo sapiens), P62136;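 active = inhibition above the mean inhibition of all tested compounds plus 3 SD, computed separately for each screening campaign, cut at about 15% in these data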
Target sequence (P62136 whole entry, looked up): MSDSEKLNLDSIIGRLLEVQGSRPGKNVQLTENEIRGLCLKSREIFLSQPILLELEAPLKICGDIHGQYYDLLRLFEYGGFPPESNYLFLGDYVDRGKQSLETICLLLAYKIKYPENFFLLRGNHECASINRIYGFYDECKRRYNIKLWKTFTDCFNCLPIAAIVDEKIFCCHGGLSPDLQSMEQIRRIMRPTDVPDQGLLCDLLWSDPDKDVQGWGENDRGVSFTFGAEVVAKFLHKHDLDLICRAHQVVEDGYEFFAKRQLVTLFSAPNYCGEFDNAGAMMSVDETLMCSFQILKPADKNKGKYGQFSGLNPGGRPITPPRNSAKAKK
PME-1 primary = PME-1 inhibitors via competitive probe labeling, primary screen, biochemical, fluorescence polarization, FP-Rh probe, HTS. Protein phosphatase methylesterase 1 (Homo sapiens), Q9Y570. 320,000 compounds, 0.53% hits. recombinant PME-1. inhibition, % at 5.9 µM. AID 2130, 2009;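 active = inhibition above the campaign mean of all compounds plus 3 SD, cut at about 26% in these data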;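 also: competitive labeling of PME-1 active site by serine hydrolase directed probe; 0% = PME-1 with DMSO and 100% = wells lacking PME-1 enzyme; inhibitors block probe labeling so polarization falls and inhibition rises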
LYPLA2 inh = LYPLA2 inhibitors, primary screen, counter-screen for PME1 inhibitor project, biochemical, fluorescence polarization, FP-Rh probe ABPP | Acyl-protein thioesterase 2 (Homo sapiens), O95372 | recombinant LYPLA2 | inhibition, % at 5.9 µM | 320,000 compounds, 0.38% hits;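 active = inhibition above the screen-wide mean plus 3 SD, limit set per campaign, cut at about 26% in these data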;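 also: 0% = LYPLA2 with DMSO and 100% = wells lacking LYPLA2 enzyme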
Active calls of the source: *; x = no result shown. Most compounds without a hit are left out; they make up all but 1.8% or so of the library.

SMILES	PP5 inh	Fam108B counter	LYPLA1 counter	PP1 counter	PME-1 primary	LYPLA2 inh
Cc1cc(C2=NNC(=NCCc3ccccc3)SC2)c(C)n1-c1c(C)n(C)n(-c2ccccc2)c1=O	0	-2	-3	19*	-7	3
CCCOc1ccc(C2C(C(=O)c3ccc(C)o3)=C(O)C(=O)N2Cc2ccco2)cc1OCC (stereo unspecified)	2	4	6	35*	-1	2
O=C(CC1(O)C(=O)c2ccccc2C1=O)c1ccccc1	-3	8	-3	-13	0	-6
Cc1ccc(NC(=O)c2ccccc2OCC(=O)c2ccc(F)cc2)cc1	0	-3	0	2	1	-6
CCn1cc(C(=O)NCCCN2CC(C)CC(C)C2)c(=O)c2cc(S(=O)(=O)N(C)C3CCCCC3)ccc21 (stereo unspecified)	0	-10	-5	-2	33*	1
O=C(CNC(=O)c1ccc([N+](=O)[O-])cc1)N/N=C\c1ccc(OC(=O)c2ccccc2)cc1	-1	-8	-6	16*	-6	-7
Oc1c(Br)cc(Br)cc1C=Nc1ccc2[nH]ncc2c1	2	5	-1	90*	6	-3
NNC(=O)c1cc2c(N3CCC(Cc4ccccc4)CC3)ncnc2s1	0	-5	-14	16*	-15	-27
Oc1c(C(c2cccs2)N2CCN(c3ccccc3)CC2)ccc2cccnc12 (stereo unspecified)	3	4	0	19*	6	1
O=C1C(=Cc2ccc(Br)o2)C(=O)c2ccccc21	2	55*	-7	2	-7	2
O=C(CN1CCC(c2nc3ccccc3s2)CC1)NCc1cccs1	4	0	-1	9	40*	-3
CCC(C)Sc1ccc([C@H]2N[C@@](Cc3ccccc3)(C(=O)OC)[C@H]3C(=O)N(CC)C(=O)[C@@H]23)cc1 (stereo partly specified)	4	5	4	7	-1	-4
CCOc1cc(/C=C2\C(=O)N(c3cccc(C(=O)O)c3)N=C2C(F)(F)F)ccc1OCC(=O)Nc1ccccc1OC	-1	6	-7	17*	5	0
Cc1cc(-c2nnc(SCC(=O)Nc3nc(-c4ccc(Cl)cc4)cs3)o2)no1	-1	-7	-9	0	28*	-16
Cc1ccc(S(=O)(=O)c2c(N)n(CCCN(C)C)c3nc4ccccc4nc23)cc1	0	1	2	-1	0	-1
Cc1ccsc1CN(C)C(=O)CN1C(=O)NC2(CCCCC2C)C1=O (stereo unspecified)	0	x	0	-3	-2	-2
CCC(=O)NC(c1ccc(OC)cc1)c1cc(Cl)c2cccnc2c1O (stereo unspecified)	0	3	-2	16*	-3	3
O=C(NC1CCCC1)c1sc(=S)n2c1[nH]c(=O)c1ccccc12	-1	16	2	2	8	-5
Cc1cc(C)n(-c2ccc(NC(=O)C3CCCCN3C(=O)c3sccc3C)cc2)n1 (stereo unspecified)	6	3	1	1	4	7
NC(=O)[C@H]1CC2(CC(c3cccc(NC(=O)COc4ccc(Cl)cc4)c3)=NO2)CN1C(=O)C(c1ccccc1)c1ccccc1 (stereo partly specified)	2	-32	-37	16*	-45	-71
Nc1cc(OC(=O)c2cccs2)nn1S(=O)(=O)c1ccccc1	2	-1	-2	15*	2	-1
Cc1ccc(NC(=O)C(Nc2cccc(C)c2)c2ccccc2)cc1 (stereo unspecified)	1	-1	-11	0	5	-2
CCOC(=O)c1sc(N)c(C(=O)Nc2ccccc2OC)c1C	3	3	0	-2	29*	3
Cc1cc([N+](=O)[O-])cc(C)c1OCC(=O)N/N=C/c1ccc(OC(=O)c2ccccc2Br)cc1	1	-13	-3	16*	-4	0
CC(OC(=O)c1cccc(Cl)c1)C(=O)NC1CCCCC1C (stereo unspecified)	3	-1	3	-6	1	7
SMILES	PP5 inh	Fam108B counter	LYPLA1 counter	PP1 counter	PME-1 primary	LYPLA2 inh
CCOC(=O)c1cccc(NC(=O)/C(=C\c2ccccc2)NC(=O)c2ccccc2Cl)c1	2	0	1	17*	-4	7
COc1cc(C)c(Cl)cc1S(=O)(=O)NCc1ccccn1	6	-2	2	-3	2	4
O=C(Nc1ccc(N2CCOCC2)cc1)Nc1ccc(Cl)c(Cl)c1	7	14	-7	5	28*	5
c1ccc2c(c1)OCCc1c-2[nH]c2ccccc12	2	2	0	-1	33*	0
CCOc1ccc(-c2cc(C(=O)NCCCn3ccnc3)c3ccccc3n2)cc1	-1	0	1	3	2	-3
Cc1ccc(-n2nc3c(N4CCC(C(=O)NCc5ccccc5C)CC4)nnc(C)c3c2C)cc1	4	0	5	16*	-3	8
COC(=O)c1ccc(CN(C(=O)N2CCN(C)CC2)S(=O)(=O)c2ccc(C)cc2)cc1	1	-5	-3	-1	-2	-5
Cc1oc(-c2ccc3ccccc3c2)nc1CN(C)C(C)c1ccncn1 (stereo unspecified)	1	-3	-2	0	29*	-9
COc1ccc(NC(=O)N2CCN(c3ccc([N+](=O)[O-])cc3)CC2)cc1	1	-3	1	0	1	6
Cc1ccc(CNC(=O)C2CC(=O)N(C3CCCC3)C2)cc1 (stereo unspecified)	0	x	-4	-3	-1	5
COc1ccc(S(=O)(=O)NC2CC(C)(C)NC(C)(C)C2)c2ccccc12	1	-3	-1	0	8	-1
Cc1ccc(S(=O)(=O)Nc2cccc(C(=O)NCC3CCCO3)c2)cc1F (stereo unspecified)	0	-1	-2	-6	-4	3
Cn1cccc1CC(=O)N/N=C\c1c2ccccc2cc2ccccc12	0	-5	2	16*	0	8
Oc1ccc(-c2nccc(-c3ccccn3)n2)cc1	0	-3	-5	-1	-2	-11
CNC(=O)CCCCC(=O)N/N=C/c1ccc(Cl)cc1Cl	-1	-2	-1	-3	-3	10
